Bioassay records from PubChem.
This is a sample that favours compounds with a hit; in the whole collection about 3.5% have one here.
mHTT-CaM PPI inh: mutant huntingtin-calmodulin interaction inhibitors – biochemical, AlphaScreen, primary screen | AlphaScreen His-mHTT/GST-CaM binding, luminescence | inhibition, % at 15 µM | hit rate 3.6% among 190,000
Pf apPOL block: Pf-apPOL inhibitors, biochemical, fluorescence; Recombinant Pf-apPOL, molecular beacon fluorescence, 1.5 h; inhibition, % at 10 µM; Plasmodium falciparum apicoplast DNA polymerase (apPOL); hit rate 0.25% among 210,000
Numbers stand for hits; n = inactive; x = no result shown. Cut-off read from the data, not from the text of the source: active = inhibition above about 50%; inactive = the rest.

SMILES | mHTT-CaM PPI inh | Pf apPOL block
Cc1ccc(CC(=O)Nc2cccc(-n3cnnn3)c2C)cc1 | n | n
Cc1ccc(C)c(-c2noc(-c3c(O)c4ccccc4[nH]c3=O)n2)c1 | n | n
COc1cc(C(=O)N2CCC(CC(=O)NC(C)Cc3ccco3)CC2)cc(OC)c1OC (configuration not stated) | n | n
CCOc1ccc(S(=O)(=O)N(C(=O)c2ccncc2)c2ccc3oc4c(c3c2)CCCC4)cc1 | n | n
CCOc1ccc(N=C2C(=O)Nc3ccc(C)c(Br)c32)cc1 | 57.0 | n
Cc1cccc(C(=O)NC(Nc2cccc([N+](=O)[O-])c2)C(Cl)(Cl)Cl)c1 (configuration not stated) | n | n
Nc1ccc(-c2nc3c(Br)cc(N)cc3[nH]2)cc1 | n | n
NC(=O)c1cnn2cc(-c3[nH]ncc3[N+](=O)[O-])cnc12 | n | x
COc1ccc(Nc2ccc(OC)cc2)cc1 | 90 | n
O=C(CSCc1ccco1)NCc1ccc2c(c1)OCO2 | x | n
N#C/C(=C\c1ccc(F)cc1)c1nc(-c2ccc(Br)cc2)cs1 | n | n
O=C(NC(=O)c1ccccc1Oc1ccc(Cl)cc1Cl)Nc1cc(Cl)cc(Cl)c1 | x | n
O=C(CCC(=O)N1CC2CCCN2c2ccccc21)NCc1ccc2c(c1)OCO2 (configuration not stated) | n | n
CC(C)CN1CCn2cc(C(=O)NCc3ccc(F)cc3Cl)nc2C1 | n | n
Clc1ccc(OCc2nc(-c3ccccn3)no2)cc1 | n | n
O=C(NCCNC(=O)c1ccccc1O)c1ccccc1O | n | n
CCc1[nH]c2ccccc2c1C | 50 | n
O=C1CCC(=O)N1c1ccc(NC2CCCc3ccccc32)c([N+](=O)[O-])c1 (configuration not stated) | 66.0 | n
COc1ccc(C2=CC(c3cccc(Br)c3)n3nc(CCCO)nc3N2)cc1OC (configuration not stated) | 53 | n
Cc1cccc(NC(NC(=O)c2ccc([N+](=O)[O-])cc2)C(Cl)(Cl)Cl)c1 (configuration not stated) | 76 | n
Cc1ccc2snc(C(=O)NC(C)C)c2c1 | n | n
Cc1cccc(N2CCN(C(=O)C3CCN(c4cncnc4N(C)C)CC3)CC2)c1C | 52 | n
CCc1ccc(C(=O)Nc2nnc3ccccn23)cc1 | 58 | n
COCC(C)NC(=O)c1ccc(C(C)(C)C)cc1 (configuration not stated) | n | n
CSCCC(C)(O)CNC(=O)C(=O)NCC1CCCO1 (configuration not stated) | n | n
SMILES | mHTT-CaM PPI inh | Pf apPOL block
Cc1ccc(-c2ncc(NC(=O)CC(C)C)cn2)cc1 | n | n
O=[N+]([O-])c1ccc(C2Nc3c(I)cccc3C3C=CCC32)cc1 (configuration not stated) | n | n
CCC[C@H]1[C@@H](OC(=O)NCc2cccc(C(F)(F)F)c2)CC[C@@]23CCCN2C(=O)CCC[C@@H]13 | n | n
CC(=O)NC1=NC(=O)/C(=C\c2ccc(-c3ccc(F)cc3F)o2)S1 | n | n
CC(=O)NC(c1ccc([N+](=O)[O-])cc1)c1ccc2cccnc2c1O (configuration not stated) | 100 | n
O=C(Nc1ccc(O)cc1)c1ccco1 | n | n
COc1ccc(C2=CC(c3cc(OC)c(OC)c(OC)c3)n3ncnc3N2)cc1 (configuration not stated) | n | n
Cn1nc(C(=O)N2CCC(Nc3cccnc3)C2)c2ccccc21 (configuration not stated) | n | n
CCn1cnc2c1c(=O)n(CCC(C)C)c(=O)n2-c1ccccc1C | n | n
OC[C@@H]1[C@@H](c2ccccc2)C(c2ccc(F)cc2)=NN1c1ccccc1 | 67 | n
CCCC(=O)NC(c1cccc([N+](=O)[O-])c1)c1ccc2cccnc2c1O (configuration not stated) | 99 | n
Cc1ccc(CN2C(=O)NC3(CCN(C(=O)Cc4ccccc4Cl)CC3)C2=O)cc1 | n | n
Cc1oc2c(CN(C)C)c(O)ccc2c(=O)c1-c1ccccc1Cl | n | n
FC(F)(F)c1cccc(N2COc3ccc(Cl)cc3C2)c1 | n | n
Cc1ccc2nc(NC(=O)C3CC(=O)N(CCc4c[nH]c5ccc(C)cc45)C3)sc2c1 (configuration not stated) | 88 | n
O=C1C2=C(Nc3ccccc3SC2c2ccccc2[N+](=O)[O-])c2ccccc21 (configuration not stated) | 53 | n
Cc1ccc(C(=O)Sc2n[nH]c(=O)[nH]c2=O)cc1 | 98 | n
Cc1ccccc1NCN1C(=O)S/C(=C\c2ccccc2)C1=O | 53.0 | n
O=C1CCCN1S(=O)(=O)c1ccc(Br)s1 | n | x
c1ccc(CNc2ccc3cn[nH]c3c2)cc1 | 82 | n
Cn1nccc1C(=O)N1CCCC(c2nncn2-c2ccccc2)C1 (configuration not stated) | n | n
O=C(c1cccnc1)N1CCC(c2cc(-c3ccccc3)n[nH]2)CC1 | n | n
O=C(c1cccc(F)c1)N(CCCn1ccnc1)c1nc2c(F)cccc2s1 | n | n
O=C(c1ccc(F)c(F)c1)N1CCC(n2c(-c3ccco3)nc3cccnc32)C1 (configuration not stated) | 70.7 | n
CN(CC1CC(c2ccc(F)cc2)=NO1)C(=O)c1cccs1 (configuration not stated) | n | n
SMILES | mHTT-CaM PPI inh | Pf apPOL block
COc1cc(C(CCN2CCCC2)c2c(OC)cc(OC)c3c2OC(=O)CC3c2ccc(N(C)C)cc2)cc(OC)c1OC (configuration not stated) | 75.0 | n
COc1ccc(C(=O)NC(c2ccc([N+](=O)[O-])cc2)c2cc(Cl)c3cccnc3c2O)cc1 (configuration not stated) | n | n
O=C(c1cc(-c2ccccc2)nc2ccccc12)N1CCCC1 | n | n
COc1cc(-c2c(C#N)c(N)n3c(nc4ccccc43)c2C#N)ccc1OCC#N | 69 | n
COc1ccc(-c2c3c(=O)n(C)c(=O)n(C)c3cn2-c2ccccc2OC)cc1 | n | 78.0
c1ccc(CSc2nnc3ccc(-c4ccccn4)nn23)nc1 | n | n
COc1ccc(NC(=O)c2ccccc2Cl)c(OC)c1 | n | n
CCn1c(CCNC(=O)c2cccc(N(C)C)c2)nc2c(C)cccc2c1=O | 58.7 | n
COc1cc(C2CC(=O)Oc3c(C(C)C)ccc(C)c32)cc(OC)c1OC (configuration not stated) | n | n
Cc1cc(NC(=O)N2CCn3cccc3C2C(C)C)ccc1Br (configuration not stated) | 99 | n
O=C1NN(c2ccc(Cl)c(Cl)c2)C(=O)/C1=C/c1ccc(-c2cccc(C(=O)O)c2)o1 | n | n
c1ccc(-c2nc(-c3cccnc3)[nH]c2-c2ccccc2)cc1 | x | n
CCc1cccc(C)c1NC(=O)c1cccnc1-c1cccs1 | n | n
CC1C(c2ccccc2)OC(c2ccccc2)N1C (configuration not stated) | n | n
COc1cccc(NC(=O)N2CC3CCCN3c3ccccc32)c1 (configuration not stated) | 73.1 | n
COc1ccc(CN2CCN(C(=O)c3cccs3)CC2)cc1OCc1ccccc1 | n | n
CCCN1CCN(c2ncc3c(n2)CCN(Cc2cc(Br)cs2)C3)CC1 | n | n
COc1ccc(NC(=O)C2CC(=O)N(C)C(=Nc3ccc(Cl)c(Cl)c3)S2)cc1 (configuration not stated) | 85 | n
CC1=C(C(=O)Nc2ccc(C)cc2C)C(c2ccc(F)cc2)n2ncnc2N1 (configuration not stated) | n | n
